PubChem BioAssay (NCATS)
Inconclusive results are not listed. A call without a number means that no potency is given here. The source made the active and inactive calls. Unless noted, calls follow the shape of the dose curve; as a rule, active = well fitted curve in the direction sought with a large enough effect; inconclusive = small, poorly fitted or top-dose-only effect, or another doubt; inactive = no such curve, though single readings can be large; an effect the other way counts as inactive or inconclusive. Residues, ends and D or L forms follow the SMILES beside them. *: point of attachment. Cbz = O=C(OCc1ccccc1)*

Tests used:
[1] = Nrf2 qHTS screen for inhibitors: Validation (AID 493153; active = well fitted inhibition curve with a large enough effect in the main read-out, with a control signal flat, not every such curve was filed as active); conditions: Potency: luciferase luminescence; viability change: measured here: cytotoxicity max response
In short: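 In this counterscreened reporter format, each well gives two signals: CellTiter-Fluor fluorescence for cytotoxicity and ARE-luciferase luminescence for Nrf2 function. A549 ARE_Fluc cells in 5% FBS OPTI-MEM were exposed to compound titrations for 18-24 h.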

[2] = qHTS for Inhibitors of Cell Surface uPA Generation: Validation Assay (AID 493164);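 also: RAW 264.7 macrophage cells exposed to compound for 18 h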
In short: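 Compounds are titrated over seven points (2.45 nM–38.3 uM final) onto pre-plated RAW 264.7 cells and incubated for 18 h. Retained intracellular ATP, measured with ATP-Lite, indicates blocked lethal factor entry.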

[3] = molecular target: Galactokinase (Homo sapiens) (UniProt P51570); assay: qHTS Validation Assay for Inhibitors of Human Galactokinase (GALK) (AID 493189)
In short: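 GALK (5 nM) with 35 uM ATP and 100 uM galactose in HEPES pH 8.0 with MgCl2, NaCl, DTT and BSA. Reaction ran 1 h at room temperature. Residual ATP read by Kinase-Glo Plus luminescence.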

[4] = Validation screen for small molecules that induce DNA re-replication in SW480 colon adenocarcinoma cells (AID 504364)
In short: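 Hoechst-stained SW480 nuclei, imaged at 405 nm excitation after 48 hr compound exposure, were counted for elevated DNA content as the re-replication signal.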

[5] = molecular target: Peptidyl-prolyl cis-trans isomerase NIMA-interacting 1 (Homo sapiens) (UniProt Q13526); assay: qHTS Validation Assay to Find Inhibitors of Pin1 (AID 504536; active = well fitted inhibition curve with a large enough effect in the polarisation, with a control signal flat, not every such curve was filed as active; the % refers to the polarisation; also: potency is read from the fitted curve at half-maximal effect)
In short: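 Fluorescence polarization competition: compounds (titration) displace HiFluor-488-labeled Pin1-1b peptide from Pin1 (0.3 uM final) in pH 7.5 HEPES buffer with DTT, 10 min at room temperature; %Activity normalized to no-enzyme wells, curves fitted.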

[6] = molecular target: Phosphoglycerate kinase, glycosomal (Trypanosoma brucei brucei) (UniProt P07378); assay: qHTS Validation Assay to Find Inhibitors of Phosphoglycerate Kinase (AID 504547)
In short: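 Luminescence end-point (Kinase-Glo Plus, 10 min) after a 60 min room-temperature coupled reaction. GAPDH at 100nM final supplies 1,3-BPG to PGK. Buffer: 100mM TEA pH 7.6, 5mM MgCl2, 0.01% Tween-20. Wells lacking PGK served as controls.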

[7] = molecular target: phosphoglycerate mutase (Leishmania major) (UniProt Q4Q090); assay: qHTS Validation Assay to Find Inhibitors of Phosphoglycerate Mutase (AID 504548); conditions: Potency: inhibition qHTS; also: series mostly up to about 58 µM
In short: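 Lm PGAM at 1.25 nM final with substrate in 100 mM TEA pH 7.6, 5 mM MgCl2, 0.01% Tween-20; 45 min at room temperature. Kinase-GloPlus added, 10 min, end-point luminescence read.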

[8] = molecular target: Ubiquitin carboxyl-terminal hydrolase 1 (Homo sapiens) (UniProt O94782); assay: Inhibitors of USP1/UAF1: Pilot qHTS (AID 504865); also: nearly all actives have a fitted effect of over 35% in size; also: potency is read from the fitted curve at half-maximal effect
In short: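 USP1/UAF1 complex at 1 nM preincubated 15 min at room temperature with compound, then Ub-Rho substrate added at 150 nM final. Fluorescence (480/540 nm) read kinetically in 50 mM HEPES pH 7.8, 0.5 mM EDTA, 1 mM TCEP, 0.1 mg/ml BSA, 0.01% Tween-20.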

[9] = qHTS for Inhibitors of ATXN expression: Validation (AID 588378); also: nearly all actives have a fitted effect of over 75% in size; also: potency is read from the fitted curve at half-maximal effect
In short: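 HEK293 cells carrying ATXN2-firefly luciferase reporter, treated with compound 24 h at 37 °C. Viability read first by CellTiter-Fluor (405/525 nm), then reporter expression by Bright-Glo luminescence; controls were a known ATXN2 expression inhibitor and a luciferase inhibitor.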

[10] = qHTS for Inhibitors of ATXN expression: Validation of Cytotoxic Assay (AID 588349)
In short: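 Toxicity of test compounds toward HEK293 cells is scored from cellular ATP content measured by CellTiter Glo. Cells receive titrated doses and incubate 72 hr at 37 degrees C beforehand.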

Chain of Phosphoglycerate kinase, glycosomal (Trypanosoma brucei brucei) (P07378 whole entry, looked up): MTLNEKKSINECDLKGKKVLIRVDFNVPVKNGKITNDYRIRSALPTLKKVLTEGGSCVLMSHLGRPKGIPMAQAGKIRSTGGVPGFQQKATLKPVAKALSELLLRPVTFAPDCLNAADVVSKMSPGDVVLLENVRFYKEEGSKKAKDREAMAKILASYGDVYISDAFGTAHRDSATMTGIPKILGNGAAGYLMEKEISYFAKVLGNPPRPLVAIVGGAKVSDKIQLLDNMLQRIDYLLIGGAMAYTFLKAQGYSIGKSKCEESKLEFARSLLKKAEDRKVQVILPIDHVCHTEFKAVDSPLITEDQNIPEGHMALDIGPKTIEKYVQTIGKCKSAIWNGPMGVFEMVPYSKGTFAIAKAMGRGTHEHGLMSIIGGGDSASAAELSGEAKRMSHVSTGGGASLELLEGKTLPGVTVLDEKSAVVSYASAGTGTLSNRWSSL
Chain of Ubiquitin carboxyl-terminal hydrolase 1 (Homo sapiens) (O94782 whole entry, looked up): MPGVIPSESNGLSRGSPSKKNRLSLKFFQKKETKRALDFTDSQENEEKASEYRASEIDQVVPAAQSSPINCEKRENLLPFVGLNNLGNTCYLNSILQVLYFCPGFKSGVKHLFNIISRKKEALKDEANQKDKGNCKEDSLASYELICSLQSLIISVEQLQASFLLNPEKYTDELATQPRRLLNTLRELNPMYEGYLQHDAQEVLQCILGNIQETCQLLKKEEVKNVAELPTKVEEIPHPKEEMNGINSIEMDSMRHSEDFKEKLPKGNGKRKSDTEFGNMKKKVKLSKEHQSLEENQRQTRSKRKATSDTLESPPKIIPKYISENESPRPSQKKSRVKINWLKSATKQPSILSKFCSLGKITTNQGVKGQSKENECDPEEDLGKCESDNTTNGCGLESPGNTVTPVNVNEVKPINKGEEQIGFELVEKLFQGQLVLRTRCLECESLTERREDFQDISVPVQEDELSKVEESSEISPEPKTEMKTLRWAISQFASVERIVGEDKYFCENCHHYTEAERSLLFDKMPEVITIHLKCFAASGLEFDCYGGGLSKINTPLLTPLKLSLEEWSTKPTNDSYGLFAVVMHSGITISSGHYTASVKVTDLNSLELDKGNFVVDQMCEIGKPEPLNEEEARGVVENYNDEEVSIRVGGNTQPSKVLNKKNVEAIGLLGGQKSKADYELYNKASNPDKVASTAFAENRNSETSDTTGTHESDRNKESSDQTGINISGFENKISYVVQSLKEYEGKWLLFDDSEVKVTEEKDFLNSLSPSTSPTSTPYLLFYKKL
Chain of Galactokinase (Homo sapiens) (P51570 whole entry, looked up): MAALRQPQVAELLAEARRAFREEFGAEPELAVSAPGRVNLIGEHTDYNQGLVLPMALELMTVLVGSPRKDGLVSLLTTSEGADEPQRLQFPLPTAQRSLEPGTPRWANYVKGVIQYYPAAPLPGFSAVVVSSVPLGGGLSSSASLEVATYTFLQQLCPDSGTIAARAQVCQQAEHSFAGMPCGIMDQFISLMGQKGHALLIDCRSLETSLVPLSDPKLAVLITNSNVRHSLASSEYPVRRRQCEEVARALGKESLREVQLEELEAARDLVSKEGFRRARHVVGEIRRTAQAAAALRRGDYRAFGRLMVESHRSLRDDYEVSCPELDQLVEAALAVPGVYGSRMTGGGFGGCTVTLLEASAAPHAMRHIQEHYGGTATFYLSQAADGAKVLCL
Chain of Peptidyl-prolyl cis-trans isomerase NIMA-interacting 1 (Homo sapiens) (Q13526 whole entry, looked up): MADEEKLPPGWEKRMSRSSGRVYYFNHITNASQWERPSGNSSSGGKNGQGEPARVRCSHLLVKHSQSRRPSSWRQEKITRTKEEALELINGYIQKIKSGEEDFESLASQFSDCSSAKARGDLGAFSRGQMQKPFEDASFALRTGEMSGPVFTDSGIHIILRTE
Chain of phosphoglycerate mutase (Leishmania major) (Q4Q090 1-553): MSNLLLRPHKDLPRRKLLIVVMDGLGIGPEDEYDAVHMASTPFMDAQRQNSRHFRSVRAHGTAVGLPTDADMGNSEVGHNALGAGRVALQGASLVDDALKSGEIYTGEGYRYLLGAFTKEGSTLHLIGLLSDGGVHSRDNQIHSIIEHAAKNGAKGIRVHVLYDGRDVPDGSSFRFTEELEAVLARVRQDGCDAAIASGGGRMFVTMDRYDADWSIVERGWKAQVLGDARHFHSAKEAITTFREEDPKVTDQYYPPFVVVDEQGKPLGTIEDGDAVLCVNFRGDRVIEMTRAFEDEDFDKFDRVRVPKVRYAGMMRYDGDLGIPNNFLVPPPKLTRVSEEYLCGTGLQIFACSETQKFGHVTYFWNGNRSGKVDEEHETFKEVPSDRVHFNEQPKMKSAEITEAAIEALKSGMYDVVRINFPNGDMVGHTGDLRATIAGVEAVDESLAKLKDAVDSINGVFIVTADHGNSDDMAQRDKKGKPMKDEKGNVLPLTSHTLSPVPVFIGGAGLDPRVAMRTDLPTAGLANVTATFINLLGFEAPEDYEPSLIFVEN

SMILES	Potency [1]	viability change [1]	outcome [2]	Potency [3]	Potency [4]	Potency [5]	Potency [6]	Potency [7]	Potency [8]	Potency [9]	Potency [10]
N[C@@H](Cc1ccc(F)cc1)C(=O)O	inactive	-9.16%	inactive	inactive	inactive	inactive	inactive	inactive	inactive	inactive	
COc1cc2c(CCNC(C)=O)c[nH]c2cc1O	inactive	-0.977%	inactive	inactive	inactive	inactive	inactive	inactive	inactive	inactive	
CCSC(=N)N	inactive	0.659%	inactive	inactive	inactive	inactive	inactive	inactive	inactive	inactive	
C=C(C)C1CC=C(C(=O)O)CC1 (configuration not stated)	inactive	1.77%	inactive	inactive	inactive	inactive	inactive	inactive		inactive	inactive
Cc1nc(N=Nc2ccc(C(=O)O)cc2)c(COP(=O)(O)O)c(C=O)c1O	inactive	-9.24%	inactive	inactive	inactive	26.9 µM (active)	inactive	inactive	22.4 µM (active)	inactive	
N[C@H]1CONC1=O	inactive	1.32%	inactive	inactive	inactive	inactive	inactive	inactive	inactive	inactive	
CC1CCN=C(N)S1 (configuration not stated)	inactive	9.66%	inactive	inactive	inactive	inactive	inactive	inactive	inactive	inactive	
Nc1ccc(-c2nc3ccc(-c4nc5ccc(N)cc5[nH]4)cc3[nH]2)cc1	inactive	-10.2%	inactive	inactive	inactive	inactive	inactive	inactive	50.1 µM (active)	inactive	inactive
c1ccc(C2CN3CCSC3=N2)cc1 (configuration not stated)	inactive	5.53%	inactive	inactive	inactive	inactive	inactive	inactive	inactive	inactive	inactive
O=C(OCCN1CCOCC1)C1(c2ccccc2)CCCCC1	inactive	-0.582%	inactive	inactive	inactive	inactive	inactive	inactive	inactive	inactive	inactive
CN[C@H](CC(=O)O)C(=O)O	inactive	-4.15%	inactive	inactive	inactive	inactive	inactive	inactive	inactive	inactive	inactive
Nc1ccc(N2C(=O)c3ccccc3C2=O)c(Cl)c1	inactive	-6.09%	inactive	inactive	inactive	inactive	inactive	inactive	inactive	inactive	
CCCC[C@@]1(C2CCCC2)Cc2cc(OCC(=O)O)c(Cl)c(Cl)c2C1=O	inactive	-6.32%	inactive	inactive	inactive	inactive	inactive	inactive			inactive
O=c1oc(Cl)c(Cl)c2ccccc12	inactive	-4.81%	inactive	inactive	inactive	inactive	inactive	inactive		inactive	inactive
CCCn1c(=O)c2[nH]c(-c3ccc(S(=O)(=O)O)cc3)nc2n(CCC)c1=O	inactive	-4.01%	inactive	inactive	inactive	inactive	inactive	inactive		inactive	inactive
Nc1ncnc2c1ncn2C1CCCO1 (configuration not stated)	inactive	12.1%	inactive	inactive	inactive	inactive	inactive	inactive	inactive	inactive	inactive
COc1ccccc1N1CCN(CCCCNC(=O)c2ccc3ccccc3c2)CC1	inactive	4.82%	inactive	inactive	inactive	inactive	inactive	inactive	inactive	inactive	
CCN(CC)CCOC(=O)c1cc(Cl)c(N)cc1OC	inactive	2.46%	inactive	inactive	inactive	inactive	inactive	inactive	inactive	inactive	
CN(C)C(=O)/N=N/C(=O)N(C)C	inactive	1.53%	inactive	inactive	inactive	inactive	inactive	inactive	inactive	inactive	inactive

SMILES	Potency [1]	viability change [1]	outcome [2]	Potency [3]	Potency [4]	Potency [5]	Potency [6]	Potency [7]	Potency [8]	Potency [9]	Potency [10]
NC(=O)c1cc[n+](CC2=C(C(=O)O)N3C(=O)[C@@H](NC(=O)[C@@H](c4ccccc4)S(=O)(=O)[O-])[C@H]3SC2)cc1	inactive	3.59%	inactive	inactive	inactive	9.53 µM (active)	inactive	inactive	inactive	inactive	inactive
CCN1C(=O)C=CC1=O	inactive	1.81%	inactive	inactive	inactive	inactive	inactive	inactive	inactive	inactive	
N[C@H](C(=O)O)[C@H]1C[C@@H]1C(=O)O	inactive	2.9%	inactive	inactive	inactive	inactive	inactive	inactive	inactive	inactive	inactive
C=CC[C@H](N)C(=O)O	inactive	-2.69%	inactive	inactive	inactive	inactive	inactive	inactive		inactive	inactive
CN1CCCC1CCOC(C)(c1ccccc1)c1ccc(Cl)cc1 (configuration not stated)	inactive	-0.239%	inactive	inactive	inactive	inactive	inactive	inactive	inactive	12.6 µM (active)	
CC(=O)N[C@@H](Cc1c[nH]c2ccccc12)C(=O)OCc1cc(C(F)(F)F)cc(C(F)(F)F)c1	inactive	0.548%	inactive	inactive	inactive	inactive	inactive	inactive	20 µM (active)	inactive	inactive
C[N+](C)(C)CC=O	inactive	2.93%	inactive	inactive	inactive	inactive	inactive	inactive	inactive	inactive	inactive
O=[N+]([O-])c1cccc2cn[nH]c12	inactive	-18.2%	inactive	inactive	inactive	inactive	inactive	inactive	inactive	inactive	inactive
Nc1ccc(CCNc2ncnc3c2ncn3C2OC(CO)C(O)C2O)cc1 (configuration not stated)	inactive	5.22%	inactive	inactive	inactive	inactive	inactive	inactive	inactive	inactive	
Cc1cc2c(cc1Cl)N(C(=O)Nc1ccnc3ccccc13)CC2	inactive	1.57%	inactive	inactive	inactive	inactive	inactive	inactive	inactive	inactive	
CC(C)[C@H](NC(=O)OCc1ccccc1)C(=O)N[C@H](C=O)Cc1ccccc1 (Cbz-Val-Phe-aldehyde)	inactive	13.7%	inactive	inactive	inactive	inactive	inactive	inactive	inactive	inactive	
Cn1c(=O)c2[nH]c(C3CCCC3)nc2n(C)c1=O	inactive	1.08%	inactive	inactive	inactive	inactive	inactive	inactive	inactive	inactive	inactive
COC(=O)[C@H](NC(=O)c1cc(-c2ccccc2)nc2ccccc12)c1ccccc1	inactive	-11.1%	inactive	inactive	inactive	inactive	inactive	inactive	inactive	inactive	inactive
N=C(N)SCCc1cnc[nH]1	inactive	-8.6%	inactive	inactive	inactive	inactive	inactive	inactive	inactive	inactive	
O=C(O)Cc1ccc(O)c(O)c1	inactive	9.81%	inactive	inactive	inactive		inactive	inactive	inactive	inactive	inactive
NC1(C(=O)O)CCc2cc(C(=O)O)ccc21 (configuration not stated)	inactive	-0.824%	inactive	inactive	inactive		inactive	inactive	inactive	inactive	inactive
COc1ccc(C(=O)NCc2cccnc2)cc1C(=O)NCc1cccnc1	inactive	-5.34%	inactive	inactive	inactive		inactive	inactive	inactive	inactive	inactive
CC(C)NCC(O)COc1ccc(CC(N)=O)cc1 (configuration not stated)	inactive	0.809%	inactive	inactive	inactive		inactive	inactive	inactive	inactive	inactive
